# From PMC4336329 (PLoS ONE, 2015)
# The campaign covered roughly 310,000 compounds. About 14,000 (4.5%) showed an effect of 50% or more. The effect is printed as a negative number. Many of the other results were omitted from the sample, so strong results are more common in it than they were.
# Target: human ether-à-go-go-related gene (hERG) potassium channel (human, UniProt Q12809)
# Assay: primary screen, population patch clamp on CHO cells stably expressing hERG; higher = less effect of the substance
# 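Further: peak tail current of the secondary pulse compared with the same well before compound.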
# Sequence of human ether-à-go-go-related gene (hERG) potassium channel (Q12809 whole entry, looked up): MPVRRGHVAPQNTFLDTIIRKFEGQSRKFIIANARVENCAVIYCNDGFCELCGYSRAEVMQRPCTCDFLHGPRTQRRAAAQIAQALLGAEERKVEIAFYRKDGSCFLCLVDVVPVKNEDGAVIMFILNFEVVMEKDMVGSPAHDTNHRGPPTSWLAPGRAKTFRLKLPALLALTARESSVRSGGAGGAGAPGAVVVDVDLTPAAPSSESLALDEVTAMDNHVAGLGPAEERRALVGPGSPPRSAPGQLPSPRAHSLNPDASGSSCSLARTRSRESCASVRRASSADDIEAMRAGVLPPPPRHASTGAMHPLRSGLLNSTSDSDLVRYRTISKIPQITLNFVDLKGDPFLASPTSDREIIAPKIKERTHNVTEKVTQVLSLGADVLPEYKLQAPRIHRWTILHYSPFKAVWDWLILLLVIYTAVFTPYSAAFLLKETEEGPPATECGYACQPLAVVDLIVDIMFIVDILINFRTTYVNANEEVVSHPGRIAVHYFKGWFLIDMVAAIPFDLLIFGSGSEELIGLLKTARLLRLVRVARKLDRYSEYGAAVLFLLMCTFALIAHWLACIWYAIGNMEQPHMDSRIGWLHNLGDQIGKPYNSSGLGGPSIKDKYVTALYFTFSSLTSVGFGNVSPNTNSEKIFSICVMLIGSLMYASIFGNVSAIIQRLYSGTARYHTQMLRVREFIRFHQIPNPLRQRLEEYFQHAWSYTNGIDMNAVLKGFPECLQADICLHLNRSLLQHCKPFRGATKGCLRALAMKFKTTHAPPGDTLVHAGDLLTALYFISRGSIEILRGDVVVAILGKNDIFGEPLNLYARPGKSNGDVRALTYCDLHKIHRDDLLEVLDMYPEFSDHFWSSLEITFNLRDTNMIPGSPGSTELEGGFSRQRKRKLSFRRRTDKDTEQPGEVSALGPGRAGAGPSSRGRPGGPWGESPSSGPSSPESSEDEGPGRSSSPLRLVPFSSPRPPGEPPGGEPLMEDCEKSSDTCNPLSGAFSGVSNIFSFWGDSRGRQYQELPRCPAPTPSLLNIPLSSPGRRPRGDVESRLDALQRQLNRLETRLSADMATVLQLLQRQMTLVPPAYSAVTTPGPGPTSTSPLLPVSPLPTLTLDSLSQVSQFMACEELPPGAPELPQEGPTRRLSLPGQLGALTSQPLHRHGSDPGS
row,SMILES,"hERG current change (%, negative = inhibition) at 10uM [%]"
1,O=C(c1ccccc1F)N1CCN(c2ccccc2F)CC1,-2.08
2,O=[N+]([O-])c1cccc(S(=O)(=O)Nc2ccc(S(=O)(=O)N3CCCC3)cc2)c1,2.95
3,O=C(O)c1nn2c(c1Br)NC(c1ccccc1)CC2C(F)(F)F (stereo not drawn),12.2
4,COC(=O)c1ccccc1NC(=O)COC(=O)CO/N=C(\C)c1ccc2c(c1)OCO2,21
5,CS(=O)(=O)Nc1ccc(C(=O)N2CCN(c3ccccc3F)CC2)cc1,-68.1
6,Cc1cc(NC(=O)CSc2nc(-c3ccccc3)c(C#N)c(=O)[nH]2)no1,-0.629
7,O=C1/C(=C\c2cccnc2)CN(Cc2ccccc2)C/C1=C\c1cccnc1,-29.4
8,O=S(=O)(c1cccc(-c2nnc(-c3cccnc3)o2)c1)N1CCCCC1,-25
9,O=C(Nc1ccccc1N1CCN(C(=O)c2ccccc2)CC1)c1ccc(Br)o1,-63.5
10,Cn1nnnc1SCC(=O)N1CCN(c2ccc(Cl)cc2)CC1,-51.2
11,Cc1ccccc1OCc1nc2ccccc2c(=O)n1/N=C/c1cn[nH]c1-c1ccc(Br)cc1,15.8
12,CCOc1cccc2sc(N(CCCN(C)C)C(=O)c3ccc(S(=O)(=O)N(C)CC4CCCO4)cc3)nc12.Cl (stereo not drawn),-77.4
13,CSc1ccccc1NC(=O)c1c(Br)cnn1C,-1.39
14,CC(C)n1cc(CN2CCCC(C(=O)Nc3ccccc3Oc3cccnc3)C2)cn1 (stereo not drawn),-42.4
15,CN(CC(=O)Nc1ccc(F)c(F)c1F)C(=O)C1CCCC1,1.05
16,O=C(O)Cn1c(=O)n(Cc2ccccc2)c2ccccc21,23.4
17,CN(C(=O)COC(=O)c1cc(-c2ccccc2Cl)nc2ccccc12)C1CCS(=O)(=O)C1 (stereo not drawn),-30.9
18,CCOC(=O)c1[nH]c2ccccc2c1N=CN(CC)CC,-60.8
19,O=C(/C=C/c1ccccc1[N+](=O)[O-])N1CCN(c2ccc(F)cc2)CC1,-56.5
20,COC(=O)Cn1cc(C(=O)OC)c2ccccc21,-4.51
21,O=S(=O)(Cc1ccccc1)Nc1cccc(F)c1,15.2
22,C=CCSc1n[nH]c(-c2ccc(OCCCC)cc2)n1,-7.32
23,O=C1CC(c2ccccc2)CCc2sccc2N1 (stereo not drawn),-5.86
24,Br.CCCCn1c(=N)n(CCOc2ccc(C)cc2)c2ccccc21,-73.1

row,SMILES,"hERG current change (%, negative = inhibition) at 10uM [%]"
1,O=C(c1ccco1)N1CCN(C(=O)c2cc3cc([N+](=O)[O-])ccc3oc2=O)CC1,-52.4
2,O=C(NNC(=O)c1cnccn1)c1ccc(Cl)cc1,10.1
3,Cc1cccc(NC(=O)/C(=C\c2ccco2)NC(=O)c2ccccc2)c1,-22.4
4,COc1ccc(S(=O)(=O)Nc2ccc3c(c2)OCO3)cc1OC,21.7
5,CC(C)(C)c1ccccc1OCC(=O)NCCC(=O)O,-7.3
6,O=C(COc1ccc([N+](=O)[O-])cc1)N1CCc2ccccc2C1,-54.5
7,CCCSc1nc2cc(OC)c(OC)cc2c(=N)n1CCCN1CCOCC1,-74.6
8,O=C(COc1ccccc1)Nc1ccc(Cl)cc1C(=O)c1ccccc1,6.83
9,CCCCCOc1ccc2oc(=O)c3c(c2c1)CCCN3C(=O)CN1CCCC(C(=O)OCC)C1 (stereo not drawn),-0.3
10,Cc1cccc2cc(CN(CCN3CCCC3)C(=O)NC3CCCCC3)c(=O)[nH]c12,-57
11,COc1ccc(S(=O)(=O)Nc2ccccc2-c2nc3ccccc3[nH]c2=O)cc1,-9.79
12,CC(C)N(C(=O)CSc1nnc(NC(=O)C2CCC2)s1)C(C)C,-11.1
13,Cc1nc(C)n(CC(O)COc2ccc(C(=O)c3ccccc3)cc2)n1 (stereo not drawn),-6.4
14,O=C(CNC(=O)c1ccccc1)Oc1cccc(Cl)c1,17.8
15,CCOC(=O)C(=O)N1CCN(c2cc3c(cc2[N+](=O)[O-])n(C)c(=O)n3C)CC1,-24.2
16,CCC(C)NCC(=O)Nc1cc(S(=O)(=O)N(CC)c2ccccc2)ccc1Cl (stereo not drawn),-78.8
17,Cc1cc(Cl)ccc1NC(=O)CN1CCCC1,27.1
18,COc1ccc(NC(=O)c2c(C)nn(-c3ccccc3)c2Cl)cc1,20.4
19,N#Cc1cc([N+](=O)[O-])ccc1N1CCN(c2ccccc2O)CC1,-35
20,O=C(Nc1cccc(-n2cnnn2)c1)c1cc(Cl)nc(Cl)c1,-4.24
21,O=C(NCCC(c1ccccc1)c1ccccc1)c1cccs1,-14.2
22,CC(=O)Nc1ccc(S(=O)(=O)NNC(=O)c2cccc(Cl)c2)cc1,8.3
23,Cc1cc(Cn2nc(-c3ccccc3)cc2C(=O)NCc2cccc(C(F)(F)F)c2)on1,10.8
24,COCCn1c(C)cc(C(=O)CSc2nnc(C3CC3)n2C2CC2)c1C,5.4

row,SMILES,"hERG current change (%, negative = inhibition) at 10uM [%]"
1,CCCCCCCN1C(Nc2ccccc2)=NC[C@@H]1CC(C)C,-73.7
2,CCOc1ccc(CCNC(=O)/C=C/c2ccco2)cc1OCC,-70
3,Nc1ncn[nH]1,13.5
4,NC(=O)c1ccccc1NC(=O)CN1CCCCCC1,11.1
5,CC1(C)Cc2cccc(OCC(=O)Nc3ccccc3N3CCOCC3)c2O1,-10.8
6,Cc1ccccc1NC(=O)Nc1ccc2c(c1)CCC2,24.4
7,Cc1cc(OCC(=O)Nc2ccncc2)cc(C)c1Cl,6.51
8,O=C(Oc1ccnc2cc(Cl)ccc12)N1CCOCC1,-1.74
9,COc1cc2c(cc1OC)C(CC(=O)O)N(C(=O)CC1CCCC1)CC2 (stereo not drawn),20.6
10,O=C(CCC1CCCCC1)NCCN1C2=NC[C@H](Cc3ccc(O)cc3)N2C[C@H]1Cc1ccc(O)cc1,-4.37
11,O=C(C1CCCCC1)N1CCC(c2nc3ccccc3[nH]2)CC1,-5.51
12,CCOc1cc2oc(=O)c3c(c2cc1Cl)CCC3,7.75
13,CCCCC(c1nnnn1Cc1ccco1)N1CCN(C(=O)c2ccco2)CC1.Cl (stereo not drawn),-51.8
14,COc1ccccc1/C=C(/NC(=O)c1ccccc1)C(=O)NCCN1CCOCC1,15.5
15,CC(=O)OC(C(=O)NC1CCCCC1)c1ccncc1 (stereo not drawn),-11.7
16,CCOc1cc(CNC(CC)CO)ccc1OCC(=O)Nc1cccc(C(F)(F)F)c1 (stereo not drawn),-68.3
17,CCOC(=O)c1ccc(NC(=O)CCc2nc(-c3cccc(C)c3)no2)cc1,7.13
18,COc1ccc(C(CCN)c2ccc3c(c2)OCO3)cc1 (stereo not drawn),1.93
19,CC(C)NC(=O)c1cc(-c2cccs2)on1,-4.89
20,O=C(CCS(=O)(=O)c1cc(Br)cc2c1N(C(=O)C1CC1)CC2)NCC1CCCO1 (stereo not drawn),10.8
21,COc1cccc(C(=O)N(C)CC2CCN(CCc3cccc(C(F)(F)F)c3)CC2)c1,-70.8
22,CCOC(=O)c1[nH]c(C)c(C(=O)OCCN2C(=O)c3ccccc3C2=O)c1C,-1.16
23,CCC(C)(C)n1nnnc1C(c1ccc(C)cc1)N1CCN(Cc2ccc3c(c2)OCO3)CC1 (stereo not drawn),-50.3
24,CCC(=O)NC(C)C(c1cccs1)N1CCN(Cc2ccccc2)CC1 (stereo not drawn),-11.6

row,SMILES,"hERG current change (%, negative = inhibition) at 10uM [%]"
1,O=C1CC(NCc2ccc3c(c2)OCO3)C(=O)N1Cc1ccc2c(c1)OCO2 (stereo not drawn),-4.06
2,COc1ccc(NCC(=O)N/N=C/c2cc([N+](=O)[O-])ccc2N2CCCC2)cc1,-7.82
3,Cc1cc(Cl)ccc1C(=O)C1CCCN(C(=O)c2cnn(C(C)C)c2)C1 (stereo not drawn),-17.7
4,COc1ccc(C(=O)CCN2CCC(C)CC2)cc1.Cl,-30
5,CN1CCN(c2nc3c(c(=O)n(C)c(=O)n3C)n2Cc2ccc(Cl)cc2)CC1,-39.5
6,CCOC(=O)CSc1nc2cc(C(=O)NCC3CCCO3)ccc2c(=O)n1Cc1ccco1 (stereo not drawn),-39.3
7,Cc1ccc2cc(CN(CCN(C)C)C(=O)Nc3ccc(Cl)cc3)c(=O)[nH]c2c1,-70.5
8,Cn1c2c(c(=O)c3ccccc31)CCC(C)(C)O2,-3.57
9,CC(C)CCN(C(=S)Nc1cccc(F)c1)C1CCN(C(C)C)CC1,-42.9
10,CC(CN1CCCCC1)OC(=O)C(C)(c1ccccc1)c1ccccc1.Cl (stereo not drawn),-52.3
11,CCOc1cc2c(cc1OCC)C(c1ccccc1)N(c1ccccc1)C(=O)C2 (stereo not drawn),-6.2
12,O=C(NCCCN1CCOCC1)C1CC(=O)N(c2ccccc2)C1 (stereo not drawn),12.1
13,CCOc1cc(C=C(C(=O)OC)C(=O)OC)ccc1OCc1ccc([N+](=O)[O-])cc1,4.17
14,COc1ccnc(CN(C)C(=O)C2CCC(=O)N(Cc3cccc(C(F)(F)F)c3)C2)c1 (stereo not drawn),-18.6
15,CSc1ccc(CN(C)CC(=O)NCCc2ccccc2)cc1,-35.5
16,CC(=O)c1ccc(N2CCN(C(=O)c3ccc(NC4=NC5CS(=O)(=O)CC5S4)cc3)CC2)cc1 (stereo not drawn),-1.77
17,N#CCSc1nnc(COc2ccccc2)n1-c1ccccc1,-10.7
18,O=C(NCc1cccnc1)c1cccs1,11.7
19,CN1CCN(C(=O)C23CCC(C)(C(=O)C2Br)C3(C)C)CC1 (stereo not drawn),1.95
20,CC(C)(C)c1ccc(/C=C2/SC(N3CCCC3)=NC2=O)cc1,-51.1
21,CCn1ccnc1[C@@H]1C[C@H]2CN(Cc3cccc(Cl)c3)C(=O)[C@]23CCCN13,-39.3
